This passage reports AC50 and outcome results from PubChem BioAssay (EPA / NIEHS).

Assay [1] in a line: IUF_NPC1b_proliferation_BrdU_72hr: Leibniz Research Institute for Environmental Medicine (IUF) 72-hour Neural Progenitor Cell Bromodeoxyuridine (BrdU) Proliferation Assay (NPC1b) (AID 2284207). In short, it runs like this: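 Luminescent BrdU ELISA measured DNA synthesis during the last 16 h of a 72 h exposure of primary human neural progenitor spheres grown with EGF and FGF. Signal was fitted relative to DMSO controls.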

Assay [2] can be described thus: IUF_NPC1a_proliferation_area_72hr: Leibniz Research Institute for Environmental Medicine (IUF) 72-hour Neural Progenitor Cell Proliferation Area Assay (NPC1a) (AID 2284208). In short, it runs like this:
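hNPC spheres (human fetal cortex, GW 16-19), one per poly-Hema U-bottom well; EGF+FGF medium; dosed day 0, no re-dosing; 72 h, 37C, 5% CO2; phase-contrast sphere area; DMSO = baseline; minus-GF = positive ctrl.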

Assay [3] can be described thus: IUF_NPC1_viability_72hr: Viability Assessment at 72 hours in the Leibniz Research Institute for Environmental Medicine (IUF) Neural Progenitor Cell Proliferation Assay (NPC1) (AID 2284209). The method, boiled down: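 Three-day continuous exposure of human neural progenitor spheres under EGF/FGF-driven proliferation; cell viability scored by alamar blue signal versus DMSO.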

Assay [4] can be described thus: CCTE_Mundy_HCI_Cortical_Synap_Neur_Matur_NeuriteSpotCountPerNeuriteLength: CCTE's Synaptogenesis and Neurite Maturation Assay in rat cortical cells for Neurite Spot Count per Neurite Length, Mundy Lab (AID 2284210). In short, it runs like this: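 Read-out: synaptophysin puncta counted along MAP2-stained neurites, normalised to neurite length, by automated high-content imaging. Rat cortical cells; AraC DIV 5; chemical dosing DIV 7; termination DIV 12. DMSO baseline.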

The nature of assay [5]: CCTE_Mundy_HCI_Cortical_Synap_Neur_Matur_BPCount: CCTE's Synaptogenesis and Neurite Maturation Assay in rat cortical cells for Branch Point Count, Mundy Lab (AID 2284211). The method, boiled down: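 In this multiplexed morphology assay, cortical cells from rat receive chemicals at DIV 7 and are fixed at DIV 12, then immunostained and imaged; branch points are counted, with DMSO as baseline.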

Assay [6] in a line: CCTE_Mundy_HCI_Cortical_NOG_NeuriteCount: CCTE's Neurite Outgrowth Assay in rat cortical cells for Neurite Count, Mundy Lab (AID 2284212).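 Further: cells fixed about two days after chemical exposure began.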 In short, it runs like this: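 Rat cortical primary cells; compound added 2 h post-plating, 1/10 dilution of working solution. Anti-betaIII-tubulin/AF488 ICC; ArrayScan neurite count vs DMSO.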
A short description of assay [7]: CCTE_Mundy_HCI_Cortical_NOG_NeuriteLength: CCTE's Neurite Outgrowth Assay in rat cortical cells for Neurite Length, Mundy Lab (AID 2284213).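 On AC50: neurites imaged about 48 to 50 h after chemical exposure began.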 In short, it runs like this: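 First, rat primary cortical cells were plated and, 2 h later, given test chemical as a 1/10 dilution. Finally, βIII-tubulin immunostaining enabled automated imaging of neurite length.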
Assay [8] in a line: CCTE_Mundy_HCI_Cortical_Synap_Neur_Matur_NeuriteLength: CCTE's Synaptogenesis and Neurite Maturation Assay in rat cortical cells for Neurite Length, Mundy Lab (AID 2284214). The method, boiled down: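 DMSO-normalised neurite length, from high-content imaging of anti-MAP2-stained rat cortical cells fixed at DIV 12. Glia were suppressed with AraC (DIV 5) before chemical exposure from DIV 7.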

The nature of assay [9]: CCTE_Mundy_HCI_Cortical_Synap_Neur_Matur_NeuriteSpotCountPerNeuron: CCTE's Synaptogenesis and Neurite Maturation Assay in rat cortical cells for Neurite Spot Count per Neuron Count, Mundy Lab (AID 2284215). The method, boiled down: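 Read-out: neurite-associated synaptophysin puncta per neuron, imaged by high-content analysis after MAP2, synaptophysin and Hoechst staining. Rat primary cortical cultures, dosed DIV 7 through DIV 12; DMSO served as baseline.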

Assay [10] is described as follows: CCTE_Mundy_HCI_Cortical_Synap_Neur_Matur_SynapseCount: CCTE's Synaptogenesis and Neurite Maturation Assay in rat cortical cells for Synapse Count, Mundy Lab (AID 2284218). The method, boiled down: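 Endpoint: synapses/neuron by HCI (synaptophysin puncta on MAP2-labelled neurites, Hoechst nuclei). Rat primary cortical cells, AraC DIV 5, dosed DIV 7, fixed DIV 12; DMSO negative control.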

The nature of assay [11]: CCTE_Mundy_HCI_Cortical_Synap_Neur_Matur_NeuriteCount: CCTE's Synaptogenesis and Neurite Maturation Assay in rat cortical cells for Neurite Count, Mundy Lab (AID 2284222).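 On outcome: exposure from day 7 to day 12 in vitro with readout at day 12.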 In short, it runs like this:
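Chemical exposure runs DIV 7–12 in rat cortical cultures, glia suppressed by AraC at DIV 5; measurement is at DIV 12. Imaging-derived neurite counts are fitted against DMSO baseline.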

A short description of assay [12]: CCTE_Mundy_HCI_Cortical_Synap_Neur_Matur_CellBodySpotCount: CCTE's Synaptogenesis and Neurite Maturation Assay in rat cortical cells for Cell Body Spot Count, Mundy Lab (AID 2284223). The method, boiled down:
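Read-out: cell body-associated synaptophysin puncta per neuron, imaged after MAP2, synaptophysin and Hoechst staining. Rat cortical cells, AraC DIV 5, chemical dosing DIV 7, fixation DIV 12. Activity fitted in positive direction relative to DMSO baseline.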

A short description of assay [13]: CCTE_Mundy_HCI_hNP1_Pro_ResponderAvgInten: CCTE's Proliferation Assay in human neuroprogenitor cells, Mundy Lab (AID 2284224; active means hit-call score of the fitted dose curve at least 0.9, where 1 is the maximum;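 further: human neural progenitor cells hNP1 derived from WA09 embryonic stem cells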). In short, it runs like this: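 Proliferation read as average intensity of BrdU-positive cells, imaged at 26.25 h post-dosing: chemical exposure started after 40–44 h culture, BrdU during final 4 h, paraformaldehyde fixation. Positive-direction fit relative to DMSO.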

Assay [14] is described as follows: CCTE_Mundy_HCI_hN2_NOG_NeuriteCount: CCTE's Neurite Outgrowth Assay in human hN2 cells for Neurite Count, Mundy Lab (AID 2284219; active means hit-call score of the fitted dose curve at least 0.9, where 1 is the maximum). In short, it runs like this: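 In this morphology assay, hNP1-derived neurons received test chemical 2 h post-plating and were fixed two days later in warm paraformaldehyde/sucrose containing Hoechst 33342. Neurites, labelled by rabbit anti-βIII-tubulin (1:800) and Alexa Fluor-488 (1:500), were counted automatically.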

The nature of assay [15]: CCTE_Mundy_HCI_hN2_NOG_NeuriteLength: CCTE's Neurite Outgrowth Assay in human hN2 cells for Neurite Length, Mundy Lab (AID 2284220; active means hit-call score of the fitted dose curve at least 0.9, where 1 is the maximum). In short, it runs like this:
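Read-out is neurite length from high-content imaging of βIII-tubulin/Alexa Fluor-488-labelled neurons, referenced to DMSO controls.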

Assay [16] in a line: CCTE_Mundy_HCI_hN2_NOG_NeuronCount: CCTE's Neurite Outgrowth Assay in human hN2 cells for Neuron Count, Mundy Lab (AID 2284221; active means hit-call score of the fitted dose curve at least 0.9, where 1 is the maximum). The method, boiled down: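 Read-out is the number of betaIII-tubulin-positive neurons imaged by automated high-content analysis, with DMSO as negative control.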
Assay [17] in a line: BSK_BT_PBMCCytotoxicity: PBMC Cytotoxicity Assessment in the BioMAP Diversity Plus: BT Assay (AID 2284225).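 Further: PBMC viability measured by Alamar Blue dye reduction fluorescence.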 To be noted: primary human B cells with PBMC. The method, boiled down: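 Primary human co-culture of B cells and PBMC, pre-dosed 1 h then activated with SEB and TSST-1. Cytotoxicity is taken from Alamar Blue dye reduction, added for 6 h at the end of a 90 h incubation.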

Read-out in assay [18]: Secreted IgG (sIgG), gene 3500
Nature of the assay: BSK_BT_sIgG: BioMAP Diversity Plus: BT Assay for Secreted IgG (sIgG) Biomarker Activity (AID 2284226). To be noted: primary human B cells with PBMC. The method, boiled down:
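In this multiplexed co-culture system, ELISA quantifies sIgG 24 h post-treatment. Endpoint analysis uses positive fitting direction, DMSO negative control.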

Assay [19] in a line: BSK_BT_Bcell_Proliferation: Viability Assessment in the BioMAP Diversity Plus: BT Assay for B cell Proliferation (AID 2284227). To be noted: primary human B cells with PBMC. In short, it runs like this: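 SRB-based protein staining (0.1% SRB after 10% TCA fixation, 560 nm) quantifies proliferation in human B cells co-cultured with PBMC, 72 h post-dosing, with signal gain scored relative to DMSO negative control.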

The structures appear in SMILES notation. Records with an inconclusive call do not appear. Active and inactive are the calls of the source. How the source made its calls, unless noted: active means hit-call score of the fitted dose curve at least 0.9, where 1 is the maximum; inactive means score below 0.9.

Consider `CC(C)(C)C(=O)C(Oc1ccc(Cl)cc1)n1cncn1` (centres undefined), for which the AC50 (as a rule, the midpoint of the concentration-response curve, whichever way the signal moves) in assay [1] was 0.513 µM (active); in assay [5] it was 9.82 µM (active); in assay [8] it was 7.05 µM (active); in assay [9], 7.48 µM (active); in [10] it was 6.09 µM (active); in assay [11], 12.8 µM (active). In addition, the call in [2], in [3], in assay [4], in assay [6], in assay [7] and in assay [12] was inactive.

On to `O=C(Nc1ccccc1-c1ccc(Cl)cc1)c1cccnc1Cl`, for which the call in assay [1], in [2], in [3], in assay [4], in [5] and in [6] was inactive. In addition, the compound was called inactive in assay [7], in [8], in assay [9], in [10], in assay [11] and in assay [12]. Further, the outcome in [13] was inactive.

For `CS(=O)(=O)c1cc(C(F)(F)F)ccc1C(=O)c1cnoc1C1CC1`, the compound was called inactive in assay [1], in assay [2], in [3], in [4], in [5] and in [6]. The call in assay [7], in [8], in [9], in assay [10], in assay [11] and in assay [12] was inactive. Further, the outcome in [13] was inactive.

`CCN(CC)c1nc(C)cc(OP(=S)(OC)OC)n1`: the result in assay [4], in assay [10], in [11] and in [12] was inactive. Moreover, the AC50 in assay [5] is 67.1 µM (active); in [6] it was 79.4 µM (active); in assay [7], 88.7 µM (active); in [8], 78.6 µM (active); in assay [9], 84.5 µM (active); in assay [14], 72.4 µM (active). Moreover, the AC50 in assay [15] is 60.7 µM (active); in [16], 50 µM (active); in assay [13] it was 89.2 µM (active).

Turning to `COP(=O)(OC)O/C(C)=C/C(=O)N(C)C`, the compound was called inactive in assay [4], in assay [5], in assay [6], in [7], in assay [8] and in assay [9]. Also, the compound was classed as inactive in [10], in assay [11], in assay [12] and in assay [13].

In the case of `Cc1c(COC(=O)[C@@H]2[C@H](/C=C(\Cl)C(F)(F)F)C2(C)C)cccc1-c1ccccc1`, the AC50 is 0.97 µM (active) in [1]; 3.2 µM (active) in assay [4]; 2.71 µM (active) in [5]; 27.8 µM (active) in [6]; 26.9 µM (active) in assay [7]; 3.7 µM (active) in assay [8]. Besides, the AC50 in assay [9] is 3.15 µM (active); in assay [10] it was 3.14 µM (active); in [11] it was 5.03 µM (active); in assay [12], 3.12 µM (active); in assay [13] it was 3.68 µM (active). In addition, the compound was classed as inactive in assay [2] and in assay [3].

For `CCNC(=O)NC(=O)C(C#N)=NOC`, the compound was classed as inactive in assay [1], in [2], in assay [3], in assay [4], in [5] and in assay [6]. The compound was called inactive in assay [7], in assay [8], in assay [9], in [11] and in [12]. In addition, the concentration at half-maximal activity (AC50) in [10] is 0.0179 µM (active).

`COC(=O)N(C(=O)N1CO[C@@]2(C(=O)OC)Cc3cc(Cl)ccc3C2=N1)c1ccc(OC(F)(F)F)cc1`: in [1], the AC50 was 0.483 µM (active). The result in assay [2], in [3], in [4], in assay [5], in assay [6] and in assay [7] was inactive. For the same compound, the compound was called inactive in assay [8], in [9], in assay [10], in assay [11], in assay [12] and in assay [13].

With `COCC(C)N(C(=O)CCl)c1c(C)csc1C` (centres undefined), the result in assay [17] and in [19] was inactive. Further, the AC50 in assay [18] was 13.5 µM (active).

As for `CN/C(=N\[N+](=O)[O-])NCc1cnc(Cl)s1`, the call in assay [1], in [2], in [3], in [4], in assay [5] and in assay [6] was inactive. Also, the result in [7], in assay [8], in assay [9], in assay [10], in [11] and in [12] was inactive.
